Assay outcomes: PubChem BioAssay, several laboratories
Shown are actives, neighbours in structure and some others; about 0.5% of the full set was active somewhere.
E coli growth-1: reduces bacterial viability in AddAB counter-screen; E. coli V3065 growth, OD600 absorbance, 18 h; inhibition, % at 11.9 µM; 330,000 tested, 0.27% active;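 active = inhibition above the campaign's mean inhibition across all tested compounds plus 3 SD, cut at about 9.9% in these data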;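 also: uninfected addAB+ strain grown without phage in ampicillin broth; 0% = DMSO wells and 100% = ciprofloxacin 0.95 µg/ml wells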
Tat export inh: inhibitors of E. coli Tat protein transport. AID 488895. inhibition, % at 10 µM. E. coli MC4100 TorA-mCherry Tat export, fluorescence. 340,000 tested, 0.036% active;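 active = mean replicate inhibition at least 50% and at least half of replicates individually reaching 50%; inconclusive = only one of the two criteria met; inactive = neither criterion met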;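 also: exported cargo escapes ClpAP degradation while cytoplasmic cargo is degraded and loses fluorescence; 0% = median of neutral control wells and 100% = median of NaSCN control wells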
phage Ecoli inh: E. coli growth loss with phage present | inhibition, % at 11.9 µM | 360,000 tested, 0.26% active | growth absorbance; in the data active = inhibition above about 11%
E coli growth-2: blocks Escherichia coli growth; OD600, 23 h; active compounds read low; OD600 absorbance (test concentration not listed); 330,000 tested, 0.21% active; AID 1053175;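 active = OD600 absorbance below the run mean of sample wells minus 3.6 SD, in any replicate, cut at about 0.56 in these data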
AddAB inh: less growth of phage-infected E. coli with AddAB; E. coli expressing H. pylori AddAB, absorbance growth; inhibition, % at 11.9 µM; 330,000 tested, 0.29% active; in the data active = inhibition above about 12%;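 also: 0% = vehicle wells of infected cells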
AddAB confirm: confirmation screen: growth loss of phage-infected E. coli expressing H. pylori AddAB | shares compounds with AddAB inh | E. coli V3065 expressing H. pylori AddAB, T4 phage, OD; T4 phage with gene 2 nonsense mutations | inhibition, % at 11.9 µM | 880 tested, 64% active;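 active = mean inhibition above a set limit taken from the earlier primary screen, cut at about 13% in these data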;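 also: higher means less bacterial growth since AddAB block lets phage replicate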
RecBCD counter: counter-screen: growth loss of RecBCD+ E. coli with mutant T4 phage. shares compounds with AddAB inh. E. coli V66 + mutant T4 phage, OD growth. inhibition, % at 11.9 µM. 880 tested, 73% active;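 active = mean inhibition above the mean of solvent-only control wells plus 3 SD, cut at about 4% in these data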;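 also: optical density read after an 18 h incubation at 37 °C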
bact viab count: reduces bacterial viability, AddAB inhibitor counter-screen; shares compounds with AddAB inh; absorbance (AddAB counterscreen); inhibition, % at 11.9 µM; 880 tested, 35% active; AID 488956; in the data active = inhibition above about 25%
RecBCD conf: confirmation: growth loss of phage-infected RecBCD+ E. coli (RecBCD inhibitor screen). E. coli V66 + T4 2- phage, growth OD. inhibition, % at 11.9 µM. shares compounds with phage Ecoli inh. 890 tested, 45% active;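 active = mean inhibition over triplicates exceeding the hit threshold derived in the original primary screen, cut at about 11% in these data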
Ecoli viability: counter-screen for RecBCD inhibitors: inhibitors of bacterial viability; shares compounds with phage Ecoli inh; E. coli viability, absorbance (OD) growth; inhibition, % at 11.9 µM; 890 tested, 29% active; in the data active = inhibition above about 20%;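 also: E. coli strain V66 grown with compound alone and no phage infection; 0% = bacteria with DMSO vehicle only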
AddAB counter: growth loss of phage-infected AddAB E. coli, RecBCD counter-screen | shares compounds with phage Ecoli inh | 890 tested, 45% active | inhibition, % at 11.9 µM | E. coli expressing H. pylori AddAB + T4 phage, OD growth; gene 2 mutant T4, recBCD-deleted host;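 active = mean inhibition above the solvent-only control wells' mean plus 3 SD, cut at about 22% in these data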;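 also: higher means less bacterial growth from phage killing when AddAB is blocked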
Starred values were filed as active, the others as inactive; ? = inconclusive; . = no result given.

SMILES	E coli growth-1	Tat export inh	phage Ecoli inh	E coli growth-2	AddAB inh	AddAB confirm	RecBCD counter	bact viab count	RecBCD conf	Ecoli viability	AddAB counter
CCCCCCn1c2c(c(=N)c3c1CCC3)CCC2	1	-10	3	0.6	2	.	.	.	.	.	.
CC(=O)c1cn(CC(=O)Nc2ccc(C)cc2)c2ccccc12	11*	-9	11*	0.72	14*	0	2	1	3	8	4
COc1cccc(C(=O)Nc2nnc(-c3ccc(Cl)cc3)o2)c1	-4	-4	-5	0.59	4	.	.	.	.	.	.
Cc1cc(-c2n[nH]c(=S)n2N=C/C=C/c2ccccc2)n[nH]1	.	.	.	0.691	.	.	.	.	.	.	.
COc1ccc(C=NNC(=O)CCn2nc(C)cc2C)cc1O	.	.	.	0.69	.	.	.	.	.	.	.
COC(=O)c1c(NC(=O)Cc2cccs2)sc2c1CCC(C)C2 (stereo not drawn)	-1	7	0	0.7	3	.	.	.	.	.	.
COc1ccc(-c2c(C)n([O-])c(C)c(C)[n+]2=O)cc1OC	0	4	-1	0.69	1	.	.	.	.	.	.
O=C(Nc1cccnc1)c1ccco1	0	-8	0	0.65	1	.	.	.	.	.	.
O=[N+]([O-])c1ccc(-c2ccn[nH]2)o1	100*	?	98*	0.062*	100*	102*	100*	101*	105*	106*	106*
c1ccc(CC2=NCCN2)cc1	0	?	3	0.67	-1	.	.	.	.	.	.
O=C(ON=C1CCS(=O)(=O)c2sccc21)c1c(F)cccc1F	.	.	.	0.67	.	.	.	.	.	.	.
O=S(=O)(c1ccc(NC(=S)NN=Cc2c3ccccc3cc3ccccc23)cc1)N1CCOCC1	.	.	.	0.716	.	.	.	.	.	.	.
Cn1cc(C=NNC(=O)C2COc3ccccc3O2)c2ccccc21 (stereo not drawn)	.	.	.	0.689	.	.	.	.	.	.	.
CCC(=O)NC(c1ccc(Cl)cc1Cl)c1ccc2cccnc2c1O (stereo not drawn)	22*	1	22*	.	20*	20*	19*	19	15*	17	27*
Cc1cc(NC(c2ccc(Cl)cc2)c2ccc3cccnc3c2O)no1 (stereo not drawn)	33*	-1	23*	0.69	25*	25*	23*	21	14*	15	25*
O=C(Nc1oc2ccccc2c(=O)c1-c1ccccc1)c1ccco1	.	.	-2	.	.	.	.	.	.	.	.
Cc1cn([C@H]2C[C@H](N=[N+]=[N-])[C@@H](CO)O2)c(=O)[nH]c1=O	100*	39	97*	.	100*	100*	71*	100*	97*	93*	101*
CN1CCN(c2ccc(NC(=O)c3ccc([N+](=O)[O-])o3)cc2Cl)CC1	92*	-12	23*	0.31*	99*	98*	24*	95*	15*	20*	85*
NC(=O)c1oc2ccccc2c1NC(=O)c1ccc([N+](=O)[O-])o1	99*	-3	23*	0.49*	99*	101*	26*	101*	18*	22*	100*
CC(=O)c1cccc(NC(=O)c2ccc([N+](=O)[O-])o2)c1	83*	0	16*	0.44*	89*	101*	19*	71*	10	13	84*
Cc1cc(NS(=O)(=O)c2ccc(N)cc2)no1	10*	.	16*	.	12*	18*	9.4*	24	8	3	27*
C/C(=N\N=C1\NC(=O)C(CC(=O)O)S1)c1ccccn1 (stereo not drawn)	17*	.	26*	.	19*	26*	22*	24	22*	25*	28*
CC(C)(C)OC(=O)NN=Cc1ccc(OC(=O)c2ccco2)cc1	.	.	.	0.67	.	.	.	.	.	.	.
Cc1noc(NS(=O)(=O)c2ccc(N/C=C\C(=O)c3ccncc3)cc2)c1C	4	5	3	0.69	10	.	.	.	.	.	.
CC(=O)c1c(C)n([O-])c2cc(C)ccc2[n+]1=O	25*	-3	11*	0.54*	23*	63*	10.0*	56*	8	9	52*
SMILES	E coli growth-1	Tat export inh	phage Ecoli inh	E coli growth-2	AddAB inh	AddAB confirm	RecBCD counter	bact viab count	RecBCD conf	Ecoli viability	AddAB counter
Cc1ccc(S(=O)(=O)Nc2cc(C)on2)cc1	-1	-1	1	0.69	2	.	.	.	.	.	.
Cc1ccc(Cl)cc1N1CCN(C(=O)C(=O)N2CCCCC2)CC1	-2	14	7	0.7	5	.	.	.	.	.	.
CC(C)C(=O)NC(c1ccc(Cl)cc1Cl)c1ccc2cccnc2c1O (stereo not drawn)	29*	3	19*	0.65	20*	20*	20*	19	11*	13	22*
COC(=O)C1CCC(C)C(c2ccc(C)cc2)N1C(=O)c1ccc(C=NOCC(O)C2OC3OC(C)(C)OC3C2O)cc1 (stereo not drawn)	.	.	.	0.71	.	.	.	.	.	.	.
CCN(CC)N=Nc1[nH]nc2nc(C)cc(C)c12	87*	25	14*	0.56*	35*	93*	9.3*	51*	10	10	76*
O=C(NNC(=O)c1ccc([N+](=O)[O-])o1)c1ccccc1	86*	-2	26*	0.35*	68*	103*	23*	70*	18*	21*	102*
CC(C)Oc1ccc(Cc2cnc(N)nc2N)cc1	9	5	12*	0.046*	12*	53*	14*	12	11*	7	12
COc1ccc(NC(=O)c2ccc([N+](=O)[O-])o2)cc1	80*	-12	19*	0.47*	58*	100*	17*	46*	15*	18	100*
CC(C)c1c(C(=O)NN=Cc2ccsc2)nnn1-c1nonc1N	.	.	.	0.69	.	.	.	.	.	.	.
O=C(Nc1cccnc1)c1ccc([N+](=O)[O-])o1	96*	-37	20*	0.41*	97*	98*	20*	91*	13*	17	101*
Cc1noc(NS(=O)(=O)c2ccc(N/C=C/C(=O)c3ccc(F)cc3)cc2)c1C	5	-8	8	0.71	6	.	.	.	.	.	.
COc1ccc(C=NN2CCN(Cc3ccc(C)cc3)CC2)cc1Br	.	.	.	0.649	.	.	.	.	.	.	.
Cc1cc(C)c2c(N=NN3CCCCC3)[nH]nc2n1	89*	-7	14*	0.65	98*	91*	7.7*	43*	9	10	53*
